In all, about 300,000 compounds went through this assay and about 4,000 (1.3%) were called active. The sample holds actives, similar compounds and a random draw of the others, so the mix is not that of the screen.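 The calls were made as follows: active = mean replicate score, as percent of positive control median, at least 50; inconclusive = mean below 50 but one replicate at or above 50; inactive = mean and every replicate below 50.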
assay: kanamycin survival loss of SKKanGAS strain – BacTiter-Glo luminescence, streptokinase expression inhibitor project, primary screen (AID 1662);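 also: strain carries kanamycin resistance gene driven by streptokinase promoter and grows in 40 µg/ml kanamycin; loss of luminescence reflects streptokinase promoter inhibition or plain growth inhibition; 0% = median of DMSO wells and 100% = positive control at its reference dose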; conditions: S. pyogenes SKKanGAS, kanamycin growth, 6 h, at 7.5 µM, hits give high values

| SMILES | inhibition |
| --- | --- |
| COc1ccccc1CNC(=O)CSc1nc(=O)n(Cc2ccncc2)c2c1CCC2 | 49.6% (active) |
| C=CCNC(=S)NNC(=O)c1cc(Cl)ccc1OC | 3.23% (inactive) |
| CC(C)(C)Nc1nc(-c2ccccn2)nc2ccccc12 | 87.4% (active) |
| Cn1nnc(NC(=S)NC(=O)c2ccccc2)n1 | -0.537% (inactive) |
| Cc1ccc(C(C)C)cc1OCC(=O)Nc1ccccc1N1CCCC1 | 69.7% (active) |
| c1ccc(-c2oc3ncnc(N4CCOCC4)c3c2-c2ccccc2)cc1 | -2.29% (inactive) |
| CC(C)(C)NC(=O)CN(C(=O)c1ccc(Cl)nc1)c1cccc2ccccc12 | -17.5% (inactive) |
| Cc1ccc(C2(c3ccc(C)cc3)NC(=O)N(Cc3c(C)noc3C)C2=O)cc1 | 4.44% (inactive) |
| O=C(O)CC(Cn1cnnn1)c1ccccc1 (stereo not drawn) | -1.95% (inactive) |
| Cn1c(=O)oc2cc(S(=O)(=O)NCCC(=O)NCc3ccccc3Cl)ccc21 | 2.05% (inactive) |
| Cc1ccccc1NC(=O)CNc1ccccc1N1CCCCC1 | 9.21% (inactive) |
| Cc1cccn2c(CNCC(C)Oc3cccnc3)c(C(=O)N3CCOCC3)nc12 (stereo not drawn) | -4.82% (inactive) |
| CC1CCCCN1S(=O)(=O)c1ccc(C(=O)Nc2nnc(-c3cccs3)o2)cc1 (stereo not drawn) | 99.8% (active) |
| CCCCCCc1ccc(O)cc1O | 9.42% (inactive) |
| CC(=O)NC(Cc1c[nH]c2ccccc12)C(=O)O (stereo not drawn) | 4.27% (inactive) |
| CCOC(=O)C(C)n1cnc2sc(C)c(C)c2c1=O (stereo not drawn) | 2.1% (inactive) |
| CC(C)Cc1oc(C(=O)O)cc1CN | 4.13% (inactive) |
| CC1CCCCN1S(=O)(=O)CCNC(=O)c1ccccc1 (stereo not drawn) | -1.35% (inactive) |
| O=C(CSc1ccc(-c2ccc(Br)cc2)nn1)NCC1CCCO1 (stereo not drawn) | -6.3% (inactive) |
| CCOC(=O)c1ccc(NC(=O)c2nc[nH]c2C(=O)N[C@@H](CCCCNC(=O)OC(C)(C)C)C(=O)OC(C)(C)C)cc1 | 50.8% (active) |
| CC(=O)CCC(=O)c1ccc2ccccc2c1 | 3.19% (inactive) |
| CC1CCCN(S(=O)(=O)c2ccc(C(=O)Nc3nnc(-c4ccncc4)o3)cc2)C1 (stereo not drawn) | 20.4% (inactive) |
| CN(CCO)c1ccc(/C=N/Nc2nncc3ccccc23)cc1 | 68.8% (active) |
| CC(=C1C(=O)c2ccccc2C1=O)N1CCN(c2ccccn2)CC1 | 1.02% (inactive) |

| SMILES | inhibition |
| --- | --- |
| COc1ccccc1OCc1nc2ccccc2s1 | 21% (inactive) |
| O=C(O)CCC(=O)Nc1ccc(OCC2CCCO2)cc1 (stereo not drawn) | 1.88% (inactive) |
| O=C(c1ccc(Cl)cc1)c1cnc(Nc2ccccc2)s1 | 3.38% (inactive) |
| Cc1ccc2c(c1)-c1c(ssc1=S)C(C)(C)N2C(=O)CN1C(=O)c2ccccc2C1=O | 24.3% (inactive) |
| Cc1ccc(S(=O)(=O)N2CC(C)N(S(C)(=O)=O)C2)cc1 (stereo not drawn) | -4.98% (inactive) |
| Cc1cc(NC(=O)CSc2nc3cc(Cl)ccc3c(=O)n2Cc2ccco2)no1 | 1.74% (inactive) |
| COc1ccc(S(=O)(=O)NCc2cccnc2)cc1NC(=O)c1ccc(C)cc1 | -12.6% (inactive) |
| O=C1c2ccccc2S(=O)(=O)c2cc(N3CCN(c4ccccn4)CC3)ccc21 | 14.1% (inactive) |
| O=c1[nH]c(CCl)nc2cc(-c3ccc(Cl)cc3)sc12 | 29.5% (inactive) |
| O=C(Nc1ccc(S(=O)(=O)Nc2ncccn2)cc1)C12CC3CC(CC(C3)C1)C2 | 7.21% (inactive) |
| COc1cccc2sc(Nc3nc(C)c(C(C)=O)s3)nc12 | 53.7% (active) |
| COC(=O)CNC(c1ccccc1Cl)c1cc(Br)ccc1NC(=O)CCN1CCOCC1 (stereo not drawn) | -3.8% (inactive) |
| Cc1nn(-c2ccccn2)c2c1C(c1ccncc1)C1=C(CC(C)(C)CC1=O)N2 (stereo not drawn) | -3.06% (inactive) |
| COc1cc(C(=O)OC(C)C(=O)NCC2CCCCC2)cc(NC(=O)c2ccco2)c1OC (stereo not drawn) | -4.57% (inactive) |
| CCOc1ccccc1NC(=O)Cn1nnc(C(=O)NCc2cccs2)c1N | -0.164% (inactive) |
| Nc1nc(NC(=O)/C=C/c2ccc(F)cc2)nn1-c1ccccc1 | 76.1% (active) |
| Cc1cc(N2C(=O)C(=O)/C(=C(/O)c3ccccc3)C2c2cccc(Br)c2)no1 (stereo not drawn) | 16.7% (inactive) |
| Cn1c(SCC(=O)Nc2ccc(Cl)cc2)nc(O)cc1=O | 112% (active) |
| O=C(Nc1nnc(-c2ccco2)o1)c1ccc(S(=O)(=O)N2CCOCC2)cc1 | 1.36% (inactive) |
| Cc1nc(NC(=O)c2cccc(Cl)c2)sc1-c1csc(Nc2cccc(Cl)c2)n1 | 25.6% (inactive) |
| CCOc1cc(-c2cc(-c3ccc(OC)cc3)nc(N)c2C#N)ccc1O | 30.5% (inactive) |
| O=C(CN1C(=O)/C(=C/c2ccccc2F)Sc2ccccc21)NCc1cccnc1 | -8.35% (inactive) |
| COc1ccccc1NC(=O)c1cc(N2C(=O)C3C4CCC(C4)C3C2=O)ccc1Cl (stereo not drawn) | -15.7% (inactive) |
| O=S(=O)(c1cc(Cl)ccc1Cl)N1CCN(Cc2ccco2)CC1 | 2.62% (inactive) |

| SMILES | inhibition |
| --- | --- |
| C/C(=N\Nc1cccc(C(=O)O)c1)c1ccc2c(c1)Nc1ccccc1S2 | 0.801% (inactive) |
| Cc1ccccc1NC(=O)C1CCCN(C(=O)NCc2ccccc2)C1 (stereo not drawn) | -1.35% (inactive) |
| O=C(CCCO)N/N=C/c1cc(Br)ccc1O | -3.72% (inactive) |
| O=[N+]([O-])c1c(NCCO)cc(Sc2nc3ccccc3s2)c2nonc12 | 51.8% (active) |
| CNC(=O)c1[nH]cnc1C(=O)N[C@@H](CC(C)C)C(=O)OC(C)(C)C | -5.44% (inactive) |
| Cc1cc(C)c2nc(N(CCN(C)C)C(=O)/C=C/c3cccs3)sc2c1 | 3.15% (inactive) |
| COc1ccc(Oc2cn[nH]c2-c2ccc(OC)cc2O)cc1 | 13.6% (inactive) |
| O=C(OCc1ccc(-c2ccccc2)cc1)c1cccc(O)c1 | 54.9% (active) |
| C=CCn1c(SCC(=O)NCC2CCCO2)nc2sc(C)c(C)c2c1=O (stereo not drawn) | -1.04% (inactive) |
| C/C(=N\NC(=O)c1ccc(C)cc1)C1C(=O)c2ccccc2C1=O | 52.3% (active) |
| CC(=O)Nc1ccc(NC(=O)C(C)n2c3ccccc3c3nc(=O)cc(C)n32)cc1 (stereo not drawn) | 3.43% (inactive) |
| O=C(COC(=O)c1ccccc1)Nc1ccccc1Sc1ccccc1 | 58.2% (active) |
| CCC(CC)c1nnc(NC(=O)C2CCN(C(=O)c3ccco3)CC2)s1 | -3.32% (inactive) |
| CC1CCc2[nH]c3ccc(C(=O)N(C)CC(=O)Nc4cccc(F)c4)cc3c2C1 (stereo not drawn) | -8.76% (inactive) |
| CC(NS(=O)(=O)c1ccc(Br)cc1)C(=O)NCC1CCCO1 (stereo not drawn) | -0.664% (inactive) |
| COc1ccc(Cc2nc(-c3ccccn3)no2)cc1OC | 29.5% (inactive) |
| O=C(Nc1cccc(C(F)(F)F)c1)c1ccc(N2CCNCC2)c([N+](=O)[O-])c1 | -0.102% (inactive) |
| Cc1cc(C)c(C2C3=C(Nc4c2c(C)nn4-c2ccccn2)c2ccccc2C3=O)c(C)c1 (stereo not drawn) | 57.1% (active) |
| Nc1nc(SCC(=O)NNc2c(Cl)cc(Cl)cc2Cl)n[nH]1 | 7.52% (inactive) |
| COc1ccc(C(=O)O)cc1S(=O)(=O)NCc1cccnc1 | 0.329% (inactive) |
| Cc1cc(C)c2nc(-c3cccnc3)cc(C(=O)Nc3ccc(S(=O)(=O)Nc4onc(C)c4C)cc3)c2c1 | 64.7% (active) |
| Nc1nc(NC(=O)/C=C/c2ccccc2)nn1-c1ccccc1 | -11.5% (inactive) |
| COC(=O)c1cc(CNC(=O)CC(C)c2ccccc2)ccc1OC (stereo not drawn) | -1.27% (inactive) |
| O=C(CCn1c(=O)[nH]c2ccccc2c1=O)NCCCN1CCN(c2cccc(Cl)c2)CC1 | 2.26% (inactive) |

| SMILES | inhibition |
| --- | --- |
| COc1cccc(CNC(=O)Cc2csc(Nc3nc(=S)[nH]c4ccccc34)n2)c1 | 5.91% (inactive) |
| NC(=O)c1ccc(NC(=O)COC(=O)c2c3c(nc4ccccc24)/C(=C\c2ccc4c(c2)OCO4)CCC3)cc1 | 64% (active) |
| CC(C)(C)c1cc(C(=O)N/N=C/c2ccc([N+](=O)[O-])s2)n[nH]1 | 51.8% (active) |
| CCc1nc2ccc(C(=O)N3CCN(c4cccc(Cl)c4)CC3)cc2nc1CC | 7.12% (inactive) |
| CS(=O)(=O)N(Cc1ccccc1Cl)c1ccc(C(=O)NCc2cccnc2)cc1 | -5.28% (inactive) |
| c1ccc(-c2cc(N3CCCCC3)c3ccccc3n2)cc1 | 13.6% (inactive) |
| O=C(O)c1ccc(Cn2c(=S)[nH]c3cc(Cl)ccc3c2=O)cc1 | 9.12% (inactive) |
| CC1COc2ccccc2N1C(=O)c1ccc(F)cc1 (stereo not drawn) | 0.0101% (inactive) |
| Cc1noc(NS(=O)(=O)c2ccc(NC(=O)c3oc4ccc(F)cc4c3C)cc2)c1C | 25.3% (inactive) |
| N#CC1(NC(=O)COC(=O)Cc2n[nH]c(=O)c3ccccc23)CCCCC1 | -3.3% (inactive) |
| C/C(=N\NC(=S)NC(C)C)c1ccc(C(C)(C)C)cc1 | 15.9% (inactive) |
| OC(COc1cccc2ccccc12)CN1CCN(c2ccccn2)CC1 (stereo not drawn) | 13.1% (inactive) |
| Cc1ccc(C(=O)NC(=S)Nc2ccccc2C)cc1 | -6.14% (inactive) |
| COCCNC(=S)N(CCc1c(C)[nH]c2ccc(C)cc12)Cc1cccnc1 | 8.58% (inactive) |
| C=CCn1c(C23CC4CC(CC(C4)C2)C3)n[nH]c1=S | 1.54% (inactive) |
| NC(=O)C1CC(=O)N(c2ccc(OCC(=O)NCc3ccccc3)cc2)C1 (stereo not drawn) | 1.49% (inactive) |
| COc1c(O)cc2oc(-c3ccc(O)c(O)c3)cc(=O)c2c1O | 3.54% (inactive) |
| Cc1onc(-c2ccccc2)c1C(=O)NNC(=S)NC(=O)c1ccc(F)cc1 | 7.91% (inactive) |
| O=S(=O)(c1cccc(C(F)(F)F)c1)N1CCN(c2cnccn2)CC1 | 0.567% (inactive) |
| CC(C)c1ccc2c(c1)c(SC(C)(C)C)c(CC(C)(C)C(=O)O)n2Cc1ccc(Cl)cc1 | 109% (active) |
| CN1CCN(c2cc3c(cc2F)c(=O)c(C(=O)O)cn3CCF)CC1 | 66.8% (active) |
